FAS TE block: blocks the thioesterase domain of human fatty acid synthase; AID 602261; recombinant FAS-TE, OMFH fluorogenic substrate, fluorescence endpoint; inhibition, % at 15 µM; 360,000 compounds, 0.67% hits;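 active = compounds whose normalised, plate-corrected inhibition of enzyme fluorescence in the single-dose primary screen is 50% or more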;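 also: 0% = DMSO with enzyme and 100% = substrate without enzyme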
NR3A LBD binder: NR3A (human) ligand-binding domain modulation | NR3A LBD differential scanning fluorimetry, Tm shift; 0% = protein alone, 100% = glycine-bound protein | Tm shift relative to glycine control, % at 25 µM | 340,000 compounds, 2.5% hits | AID 1259313;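 active = melting temperature shift of at least 10% of the positive control shift, at one fixed dose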
MPTP block: blocks calcium-induced mitochondrial swelling; isolated mouse mitochondria, Ca2+ swelling absorbance, 30 min; inhibition, % at 10 µM; 360,000 compounds, 1.4% hits; AID 602449;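 active = inhibition of 50% or more, scaled per plate between neutral and stimulator controls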;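 also: 0% = DMSO wells given calcium and 100% = 1 mM EGTA wells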
p-CIP stab down: p/CIP protein destabilization. 290,000 compounds, 0.01% hits. F442A p/CIP-EGFP cells, EGFP fluorescence, 16 h. AID 1984. decrease of EGFP signal, % at 10 µM;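 active = EGFP signal decrease of at least 30% at 10 µM or well 3 SD below plate mean, unless failing retest; inactive = the rest, including hits failing retest or dose response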
Target sequence (Q05BA5 1-1403): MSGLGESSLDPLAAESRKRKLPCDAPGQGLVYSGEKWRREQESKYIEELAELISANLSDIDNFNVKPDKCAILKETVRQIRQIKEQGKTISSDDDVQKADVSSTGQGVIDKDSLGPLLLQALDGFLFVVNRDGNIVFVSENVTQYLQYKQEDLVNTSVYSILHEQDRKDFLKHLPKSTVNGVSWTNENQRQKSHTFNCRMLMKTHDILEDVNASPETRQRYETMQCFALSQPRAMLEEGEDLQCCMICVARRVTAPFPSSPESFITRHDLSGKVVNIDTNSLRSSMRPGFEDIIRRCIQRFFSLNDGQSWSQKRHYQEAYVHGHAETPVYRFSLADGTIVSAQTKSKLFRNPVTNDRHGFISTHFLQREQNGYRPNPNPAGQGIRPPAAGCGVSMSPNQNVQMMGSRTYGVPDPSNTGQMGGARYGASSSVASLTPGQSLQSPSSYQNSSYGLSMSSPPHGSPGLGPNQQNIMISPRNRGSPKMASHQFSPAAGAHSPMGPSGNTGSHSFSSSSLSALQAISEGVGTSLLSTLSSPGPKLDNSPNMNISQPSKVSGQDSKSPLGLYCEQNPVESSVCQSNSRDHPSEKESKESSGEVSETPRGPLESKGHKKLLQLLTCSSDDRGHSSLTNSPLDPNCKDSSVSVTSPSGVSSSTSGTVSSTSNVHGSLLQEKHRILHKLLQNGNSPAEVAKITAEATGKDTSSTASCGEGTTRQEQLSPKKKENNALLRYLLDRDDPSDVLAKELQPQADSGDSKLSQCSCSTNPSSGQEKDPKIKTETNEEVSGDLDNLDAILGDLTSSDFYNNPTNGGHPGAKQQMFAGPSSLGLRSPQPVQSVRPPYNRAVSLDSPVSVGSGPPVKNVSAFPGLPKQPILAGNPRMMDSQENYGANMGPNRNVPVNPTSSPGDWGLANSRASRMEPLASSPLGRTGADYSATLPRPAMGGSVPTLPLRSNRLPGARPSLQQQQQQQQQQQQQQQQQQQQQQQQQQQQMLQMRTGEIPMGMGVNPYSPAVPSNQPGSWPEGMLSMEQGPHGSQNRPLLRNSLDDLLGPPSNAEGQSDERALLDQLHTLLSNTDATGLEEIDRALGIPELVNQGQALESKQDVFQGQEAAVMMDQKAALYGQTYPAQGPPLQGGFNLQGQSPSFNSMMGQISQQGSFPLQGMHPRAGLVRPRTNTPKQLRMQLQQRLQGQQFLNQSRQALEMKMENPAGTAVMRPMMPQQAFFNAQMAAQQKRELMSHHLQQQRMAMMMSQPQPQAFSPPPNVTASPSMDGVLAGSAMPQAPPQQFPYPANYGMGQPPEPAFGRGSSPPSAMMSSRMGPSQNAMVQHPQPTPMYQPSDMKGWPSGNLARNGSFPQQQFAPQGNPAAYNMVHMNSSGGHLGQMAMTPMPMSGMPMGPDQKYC
beta cell repl: inducers of beta-cell replication in MIN6 cells; 330,000 compounds, 0.29% hits; AID 2380; MIN6 cells proliferation, ATPlite luminescence, 48 h; cells starved in 0.2% serum; 100% = growth in 10% serum; proliferation, % at 10 µM;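 active = compounds whose signal lies at least 3.5 SD above the mean of all wells on their plate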;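 also: 0% = DMSO-treated cells in low-serum medium and 100% = 10% serum control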
Rh123 counter: Rhodamine 123 counter-screen of mitochondrial pore hits. shares compounds with MPTP block. isolated mitochondria, membrane potential, Rhodamine 123 fluorescence. inhibition, % at 10 µM. 5,000 compounds, 78% hits. AID 624504; in the data active = inhibition above about 22%;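 also: 0% = DMSO vehicle and 100% = positive control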
MPTP abs DR: MPTP inhibition, dose response swelling confirmation; shares compounds with MPTP block; isolated mitochondria swelling, absorbance; IC50, µM; 780 compounds, 58% hits; AID 651561; in the data active = IC50 below about 20 µM
MPTP cs DR: MPTP inhibitor counter-screen activity, dose response | shares compounds with MPTP block | isolated mitochondria counterscreen, fluorescence read-out | IC50, µM | 780 compounds, 49% hits | AID 651564; in the data active = IC50 below about 80 µM
* = called active by the depositor; i = inactive; . = no result shown; ! = not confirmed by another sample. A selection: hits, their analogues and other compounds. The true share with any hit is near 4.1%.

SMILES | FAS TE block | NR3A LBD binder | MPTP block | p-CIP stab down | beta cell repl | Rh123 counter | others
COCCCNCCCOc1ccc(Cl)cc1C(C)(C)C | -11 | -4 | 82* | -5 | 0 | -15 | MPTP abs DR=6*;MPTP cs DR=>80
CCN(C(=O)c1ccc(NC(=O)C2CCCCC2C(=O)O)cc1)c1ccccc1 (stereo not given) | -11 | . | -1 | . | . | .
COC(=O)c1c(Cc2ccccc2Cl)c[nH]c1C | 4 | -1 | 55* | 4 | 0 | 24*
COc1cc(CNCCO)cc(Cl)c1OCc1ccc(Cl)cc1Cl | -8 | -1 | 97* | -9 | -6 | -12
COc1ccc(Cl)cc1-c1cc(C(=O)Nc2ccc(Br)cc2)[nH]n1 | 22 | . | 1 | . | . | .
C=CCNCCOc1ccc(C(C)(C)c2ccccc2)cc1 | -5 | -1 | 78* | -4 | -4 | -12 | MPTP abs DR=15*;MPTP cs DR=>80
Cn1c(=O)c2c(SCC(=O)N3CCCc4ccccc43)nc(CC(C)(C)C)nc2n(C)c1=O | 35 | -1 | 62* | -11 | -8 | -7
CCN(C(=O)c1ccc(C(C)(C)C)cc1)c1nnc(Cn2nnc3ccccc32)s1 | 23 | -1 | 105* | -8 | -5 | 92*
O=C(c1cccc(S(=O)(=O)N2CCN(c3ccc(F)cc3)CC2)c1)N1CCCC(C(F)(F)F)C1 (stereo not given) | 25 | 0 | 73* | . | -8 | 85*
S=C(Nc1ccc(Cl)cc1)Nc1ccc2c(c1)OCCO2 | 2 | 2 | 50* | -12 | -6 | 99*
COc1cccc(-c2nc(-c3ccc(NC(=O)c4cccnc4)cc3)no2)c1 | 6 | -6 | -2 | 9 | 0 | .
CCC(C)NC(=O)C1=CCN(S(=O)(=O)c2ccc(C)cc2)CC1 (stereo not given) | -3 | 1 | 0 | 3 | -4 | .
CC(C)(C)n1nnnc1C(c1ccccc1)N1CCN(C(=O)c2ccco2)CC1 (stereo not given) | -11 | . | 0 | . | . | .
C=CCn1c(SCN2C(=O)c3ccccc3C2=O)nc2ccc(Cl)cc2c1=O | 22 | -3 | 90* | 0 | -6 | 90*
O=C(Nc1nc2c(F)c(F)c(F)cc2s1)c1ccco1 | -1 | 1 | 2 | -8 | -1 | .
COc1cccc(C(C)(O)c2nc(-c3cc4ccccc4o3)cs2)c1 (stereo not given) | 20 | . | 88* | . | . | 96*
COc1ccc(CCNC(=O)c2cc3cc(Cl)ccc3nc2N)cc1OC | 3 | . | 0 | . | . | .
CC(C)Cc1ccc(C(C)C(=O)Nc2ccc(O)cc2)cc1 (stereo not given) | 19 | -4 | 73* | -15 | -6 | 38*
COc1ccc(NC(=O)c2cc(S(=O)(=O)N3CCCC3)oc2C)cc1 | -2 | 0 | 1 | -6 | 0 | .
CC(=O)c1ccc(NC(=O)C2=CC(c3ccc4c(c3)OCO4)=NS(=O)(=O)N2C)cc1 | 19 | -6 | 3 | 4 | -3 | .
CN(C)c1ccc(/C=N/OC(=O)Nc2ccccc2)cc1 | 6 | 5 | -1 | -2 | -3 | .
CCCCn1c(SCC(=O)c2ccc(O)c(O)c2)nc2ccsc2c1=O | 20 | 25* | 52* | -8 | 0 | 30*
CCOC(=O)C1=C(COCCN)NC(C)=C(C(=O)OC)C1c1ccccc1Cl (stereo not given) | -5 | 1 | 99* | . | -8 | -21 | MPTP abs DR=4*;MPTP cs DR=72*!
O=C(CNCc1ccccc1)Nc1ccc(Oc2ccccc2)cc1 | 10 | -1 | 66* | 6 | -1 | -11 | MPTP abs DR=i;MPTP cs DR=43*
CCCN1Cc2cccc(C(=O)Nc3ccc4c(c3)OCCO4)c2C1=O | -2 | 3 | 0 | -6 | 3 | .
SMILES | FAS TE block | NR3A LBD binder | MPTP block | p-CIP stab down | beta cell repl | Rh123 counter | others
C[C@@H]1CCCCO[C@@H](CN(C)C(=O)C2CCCCC2)[C@@H](C)CN([C@H](C)CO)C(=O)c2cc(NC(=O)NC3CCCCC3)ccc2O1 | 2 | . | -1 | . | . | .
C=CCNc1ncnc2c1[nH]c1ccc(Cl)cc12 | -1 | -3 | 89* | -11 | -5 | 94*
O=C(Nc1ccc(F)cc1)c1cc(Cl)sc1Cl | -3 | 1 | 1 | 16 | -1 | .
O=C(c1ccc([N+](=O)[O-])cc1)N1CCc2ccccc2C1 | -1 | 1 | 1 | 14 | -2 | .
COc1ccc(-c2cc(NC(C)=O)c3ncc(-c4ccc(F)cc4)n3c2)cc1OC | 0 | . | -1 | . | . | .
C=CCOC(=O)C1=C(C)NC(SCC(=O)Nc2ccccc2)=C(C#N)C1c1ccco1 (stereo not given) | 7 | 3 | 64* | -48 | -2 | 68*
COc1ccc(C(O)c2nc(-c3ccncc3)cs2)cc1 (stereo not given) | -12 | . | 57* | . | . | 66*
NC(c1csc(NC(=O)Nc2ccc(OC(F)(F)F)cc2)n1)C1CCCCC1 (stereo not given) | -31 | . | 62* | . | . | 88*
COc1ccc2cc1Oc1ccc(cc1)CC1c3c(cc(OC)c4c3Oc3cc5c(cc3O4)CCNC5C2)CCN1C (stereo not given) | 49 | -8 | 78* | -9 | -6 | -17
Cc1ccc(S(=O)(=O)CCC(=O)Nc2ccc(S(=O)(=O)N(C)C)cc2)cc1 | . | . | . | 2 | -3 | .
CN(C(=O)COc1ccccc1C(=O)NCCOc1ccccc1)c1ccccc1 | 18 | -5 | 51* | 4 | -3 | 31*
Cc1cc(C)c(O)c(-c2cc(C(=O)Nc3cccnc3)[nH]n2)c1 | -7 | 7 | 59* | -8 | -2 | 60*
CN(C(=O)c1cccc(C(=O)N(C)c2ccccc2)c1)c1ccccc1 | 0 | -7 | 1 | -6 | 1 | .
COc1cc(Cl)cc2c1Sc1ccccc1/C2=C/CCN(C)C | 6 | 0 | 82* | -10 | -4 | -4
CC(CC(=O)Nc1ccc(Cl)c([N+](=O)[O-])c1)c1ccccc1 (stereo not given) | 41 | 0 | 105* | -3 | -3 | 90*
c1coc(CNc2nc3nonc3nc2NCc2ccco2)c1 | 3 | -3 | 96* | 1 | -6 | 95*
COc1ccc(/C=C2/Sc3ccc(C(=O)NCCN4CCCCCC4)cc3NC2=O)cc1 | -6 | -1 | 87* | 5 | -4 | -19 | MPTP abs DR=14*;MPTP cs DR=40*
O=C(Nc1ccc(OC(F)(F)F)cc1)N1CCN(c2ccnc3cc(Cl)ccc23)CC1 | 32 | 7 | 96* | -1 | -4 | 81*
CCC(=O)N1CCCC(C)(C(=O)Nc2ccc3oc(CC)nc3c2)C1 (stereo not given) | -8 | . | 0 | . | . | .
COc1ccc2nc3sc(C(=O)N4CCN(C)CC4)cc3cc2c1 | -2 | -5 | -4 | 0 | -2 | .
Cc1cccc(C(=O)NC(=S)NNC(=O)c2ccc(Cl)cc2)c1 | 0 | -9 | 95* | -12 | . | 19
COc1ccccc1NC(=O)N(C)C[C@H]1Oc2ncc(Br)cc2C(=O)N([C@H](C)CO)C[C@H]1C | -6 | . | 1 | . | . | .
O=C(c1cc2ccccc2c(=O)o1)N1CCCC1 | . | . | . | 8 | 0 | .

Screens: PubChem BioAssay, Sanford-Burnham Center for Chemical Genomics
